Measured values reported in PubChem BioAssay (NCI).
The panel holds about 79,000 compounds, 15% with a hit somewhere; the sample as a whole holds those more often. Active and inactive are the calls of the source. Cut-off read from the data, not from the text of the source: active = growth inhibition above about 70%; inactive = the rest.

Tests used:
[1] = NCI Yeast Anticancer Drug Screen. Data for the rad52 strain (AID 147);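 note: 0% = growth of vehicle-treated control cultures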; settings: S. cerevisiae rad52 mutant growth inhibition, stronger effect = higher value
Procedure, shortened: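 Read-out: growth inhibition versus vehicle-treated controls. Cells were a DNA repair-deficient yeast strain treated with compounds.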

[2] = NCI Yeast Anticancer Drug Screen. Data for the wt1 strain (AID 149);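 note: 0% = growth of vehicle-treated wt1 cultures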; settings: S. cerevisiae wt1 strain (SPY 50644) growth inhibition, stronger effect = higher value
Procedure, shortened: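 Measured: growth of wt1 yeast under compound versus vehicle treatment, reported as inhibition.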

[3] = NCI Yeast Anticancer Drug Screen. Data for the rad50EPP+ strain (AID 151);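 note: 0% = growth of vehicle-treated control cultures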; settings: S. cerevisiae rad50 mutant strain, stronger effect = higher value
Procedure, shortened: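 Growth inhibition read against vehicle controls in rad50EPP+ yeast, a strain altered in DNA damage repair, after compound exposure.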

[4] = NCI Yeast Anticancer Drug Screen. Data for the mgt1 strain (AID 153); settings: S. cerevisiae mgt1 mutant growth inhibition, stronger effect = higher value
Procedure, shortened: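 mgt1 yeast grown with test compound; read-out is growth inhibition versus vehicle-treated cultures.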

[5] = NCI Yeast Anticancer Drug Screen. Data for the rad50 strain (AID 155);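 note: 0% = growth of vehicle-only cultures of the same strain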; settings: S. cerevisiae rad50 strain growth inhibition, stronger effect = higher value
Procedure, shortened: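 Growth of the mutant yeast was measured after compound exposure and referenced to vehicle-treated cultures.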

[6] = NCI Yeast Anticancer Drug Screen. Data for the mec2-1 strain (AID 157); settings: S. cerevisiae mec2-1 strain, stronger effect = higher value
Procedure, shortened: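 Yeast mec2-1 mutant treated with compound. Readout: growth inhibition vs vehicle controls.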

[7] = NCI Yeast Anticancer Drug Screen. Data for the rad14 strain (AID 159);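 note: 0% = growth of vehicle-treated control cultures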; settings: S. cerevisiae rad14 strain growth inhibition, stronger effect = higher value
Procedure, shortened: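 Here, inhibition of yeast growth was measured after compound exposure, using a strain with a genetic defect in DNA damage repair and vehicle-treated cultures as the reference.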

[8] = NCI Yeast Anticancer Drug Screen. Data for the sgs1 mgt1 strain (AID 161);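 note: 0% = growth of cultures given vehicle only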; settings: S. cerevisiae sgs1 mgt1 strain, stronger effect = higher value
Procedure, shortened: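 Test agents were incubated with a DNA-repair-mutant yeast strain. Growth was then read and compared against vehicle-treated controls.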

[9] = NCI Yeast Anticancer Drug Screen. Data for the CLN2oe strain (AID 163);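 note: 0% = growth of vehicle-only control cultures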; settings: S. cerevisiae CLN2oe strain, stronger effect = higher value
Procedure, shortened: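 Read-out: yeast growth inhibition, expressed relative to vehicle-only controls. The strain bears an engineered cell-cycle alteration.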

[10] = NCI Yeast Anticancer Drug Screen. Data for the cln2 rad14 strain (AID 165);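 note: 0% = growth equal to vehicle treated cultures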; settings: S. cerevisiae cln2 rad14 strain, stronger effect = higher value
Procedure, shortened: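 cln2 rad14 yeast strain; compound exposure; growth inhibition read vs vehicle controls.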

[11] = NCI Yeast Anticancer Drug Screen. Data for the bub3 strain (AID 167); settings: S. cerevisiae bub3 mutant strain, stronger effect = higher value
Procedure, shortened: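 Whole-cell yeast assay. The mutant strain was incubated with compounds, and growth inhibition was determined by comparison with vehicle-treated cells.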

[12] = NCI Yeast Anticancer Drug Screen. Data for the wt2 strain (AID 169);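 note: 0% = growth of vehicle-treated yeast cultures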; settings: S. cerevisiae wt2 strain growth inhibition, stronger effect = higher value
Procedure, shortened: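 Read-out: growth inhibition versus vehicle-treated control cultures after compound exposure of the yeast strain.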

[13] = NCI Yeast Anticancer Drug Screen. Data for the sgs1 strain (AID 173);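 note: 0% = growth of vehicle-only control cultures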; settings: S. cerevisiae sgs1 mutant, stronger effect = higher value
Procedure, shortened: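 Read-out: yeast growth inhibition relative to vehicle controls, following compound exposure of a strain with a defined DNA repair/cell cycle alteration.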

[14] = NCI Yeast Anticancer Drug Screen. Data for the mlh1 rad18 strain (AID 175); settings: S. cerevisiae mlh1 rad18 strain growth inhibition, stronger effect = higher value
Procedure, shortened: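 Yeast w/ defined DNA-repair lesions; compound exposure; growth vs vehicle controls → % inhibition.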

[15] = NCI Yeast Anticancer Drug Screen. Data for the rad18 strain (AID 177); settings: S. cerevisiae rad18 mutant growth inhibition, stronger effect = higher value
Procedure, shortened: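 Readout: growth inhibition vs vehicle controls. Cells: genetically altered yeast strain, DNA repair defect.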

[16] = at 5.0 µM (retest, dose inferred, filed as 0.5)
[17] = at 50.0 µM (retest, dose inferred, filed as 5.0)

Measured: growth inhibition

Cc1ccc([N+]2=NC(c3ccccc3)=NN(c3ccccc3)C2)cc1
inactive: [1]; at 1.2 µM 9% | [1]; at 3.7 µM 15% | [1]; at 11.0 µM 19% | [2]; at 1.2 µM 1% | [2]; at 3.7 µM 5% | [2]; at 11.0 µM 8% | [2]; at 33.0 µM 27% | [3]; at 1.2 µM 5% | [3]; at 3.7 µM 15% | [3]; at 11.0 µM 35% | [3]; at 33.0 µM 45% | [3]; at 100.0 µM 45% | [4]; at 1.2 µM 7% | [4]; at 3.7 µM 9% | [4]; at 11.0 µM 9% | [5]; at 1.2 µM 6% | [5]; at 3.7 µM 0% | [5]; [16] 15% | [5]; at 11.0 µM 2% | [5]; [17] 41% | [6]; at 1.2 µM -1% | [6]; at 3.7 µM -3% | [6]; [16] 2% | [6]; at 11.0 µM 1% | [6]; at 33.0 µM 65% | [6]; [17] 16% | [7]; at 1.2 µM 5% | [7]; at 3.7 µM 5% | [7]; at 11.0 µM 18% | [7]; at 33.0 µM 44% | [8]; [16] 10% | [8]; [17] 12% | [9]; at 1.2 µM 2% | [9]; at 3.7 µM -1% | [9]; at 11.0 µM 2% | [9]; at 33.0 µM 46% | [10]; [16] 11% | [10]; [17] 69% | [11]; at 1.2 µM 0% | [11]; at 3.7 µM -1% | [11]; [16] -2% | [11]; at 11.0 µM 12% | [12]; at 1.2 µM 0% | [12]; at 3.7 µM 4% | [12]; at 11.0 µM 7% | [13]; at 1.2 µM 0% | [13]; at 3.7 µM 1% | [13]; at 11.0 µM 5% | [14]; [16] 3% | [14]; [17] 45% | [15]; at 1.2 µM 2% | [15]; at 3.7 µM 11% | [15]; at 11.0 µM 11%
active: [1]; at 33.0 µM 90% | [1]; at 100.0 µM 96% | [2]; at 100.0 µM 96% | [4]; at 33.0 µM 89% | [4]; at 100.0 µM 97% | [5]; at 33.0 µM 84% | [5]; at 50.0 µM 97% | [5]; at 100.0 µM 95% | [6]; at 50.0 µM 91.8% | [6]; at 100.0 µM 96% | [7]; at 100.0 µM 96% | [8]; at 50.0 µM 95.3% | [9]; at 100.0 µM 96% | [10]; at 50.0 µM 95.8% | [11]; at 33.0 µM 94% | [11]; [17] 98% | [11]; at 50.0 µM 97.2% | [11]; at 100.0 µM 96% | [12]; at 33.0 µM 83% | [12]; at 100.0 µM 97% | [13]; at 33.0 µM 87% | [13]; at 100.0 µM 97% | [14]; at 50.0 µM 97.2% | [15]; at 33.0 µM 90% | [15]; at 100.0 µM 96%

CCCC(O)C1CC(C(C)C)CCC1C (stereo unspecified)
active: [2]; at 100.0 µM 75% | [3]; at 100.0 µM 98% | [4]; at 100.0 µM 96% | [6]; at 50.0 µM 75.5% | [6]; at 100.0 µM 96% | [7]; at 100.0 µM 99% | [10]; at 50.0 µM 92% | [11]; at 50.0 µM 92.3% | [11]; at 100.0 µM 98% | [12]; at 100.0 µM 74% | [13]; at 100.0 µM 94% | [15]; at 100.0 µM 92%
inactive: [1]; at 1.2 µM 0% | [1]; at 3.7 µM 1% | [1]; at 11.0 µM 2% | [1]; at 33.0 µM 7% | [1]; at 100.0 µM 43% | [2]; at 1.2 µM -1% | [2]; at 3.7 µM 0% | [2]; at 11.0 µM -1% | [2]; at 33.0 µM 3% | [3]; at 1.2 µM -3% | [3]; at 3.7 µM -2% | [3]; at 11.0 µM 7% | [3]; at 33.0 µM 47% | [4]; at 1.2 µM -2% | [4]; at 3.7 µM 0% | [4]; at 11.0 µM -1% | [4]; at 33.0 µM 5% | [5]; at 1.2 µM 0% | [5]; at 3.7 µM -46% | [5]; [16] 0% | [5]; at 11.0 µM 25% | [5]; at 33.0 µM 6% | [5]; [17] 5% | [5]; at 50.0 µM 31.4% | [5]; at 100.0 µM 64% | [6]; at 1.2 µM 0% | [6]; at 3.7 µM 3% | [6]; [16] 0% | [6]; at 11.0 µM 5% | [6]; at 33.0 µM 9% | [6]; [17] 52% | [7]; at 1.2 µM -1% | [7]; at 3.7 µM 0% | [7]; at 11.0 µM 4% | [7]; at 33.0 µM 17% | [8]; [16] -11% | [8]; [17] 33% | [8]; at 50.0 µM 24.8% | [9]; at 1.2 µM -3% | [9]; at 3.7 µM -3% | [9]; at 11.0 µM 5% | [9]; at 33.0 µM 4% | [9]; at 100.0 µM 12% | [10]; [16] 4% | [10]; [17] 44% | [11]; at 1.2 µM -3% | [11]; at 3.7 µM -2% | [11]; [16] -2% | [11]; at 11.0 µM -3% | [11]; at 33.0 µM 1% | [11]; [17] 10% | [12]; at 1.2 µM -1% | [12]; at 3.7 µM 6% | [12]; at 11.0 µM 0% | [12]; at 33.0 µM 4% | [13]; at 1.2 µM -2% | [13]; at 3.7 µM -1% | [13]; at 11.0 µM 4% | [13]; at 33.0 µM 15% | [14]; [16] -1% | [14]; [17] 11% | [14]; at 50.0 µM 55.9% | [15]; at 1.2 µM 0% | [15]; at 3.7 µM 1% | [15]; at 11.0 µM 2% | [15]; at 33.0 µM 9%

Cc1ccc2nc(-c3cccc([N+](=O)[O-])c3)oc(=O)c2c1
inactive: [1]; at 1.2 µM 3% | [1]; at 3.7 µM 6% | [1]; at 11.0 µM 1% | [1]; at 33.0 µM -4% | [1]; at 100.0 µM -10% | [2]; at 1.2 µM -7% | [2]; at 3.7 µM -3% | [2]; at 11.0 µM -6% | [2]; at 33.0 µM -15% | [2]; at 100.0 µM -20% | [3]; at 1.2 µM -12% | [3]; at 3.7 µM 12% | [3]; at 11.0 µM 18% | [3]; at 33.0 µM 15% | [3]; at 100.0 µM 27% | [4]; at 1.2 µM -29% | [4]; at 3.7 µM -25% | [4]; at 11.0 µM -25% | [4]; at 33.0 µM -26% | [4]; at 100.0 µM -18% | [5]; at 1.2 µM -21% | [5]; at 3.7 µM -19% | [5]; [16] 31% | [5]; at 11.0 µM -34% | [5]; at 33.0 µM -31% | [5]; [17] 62% | [5]; at 50.0 µM 14.2% | [5]; at 100.0 µM -30% | [6]; at 1.2 µM -57% | [6]; at 3.7 µM -57%
